# Reference: ChEMBL document CHEMBL2218924, “A broad activity screen in support of a chemogenomic map for kinase signalling research and drug discovery” (Biochem J, 2013)
# Target: Tyrosine-protein kinase ABL2 (Homo sapiens) (UniProt P42684)
# Conditions: at 10 µM
# Tyrosine-protein kinase ABL2 (Homo sapiens), sequence (P42684 whole entry): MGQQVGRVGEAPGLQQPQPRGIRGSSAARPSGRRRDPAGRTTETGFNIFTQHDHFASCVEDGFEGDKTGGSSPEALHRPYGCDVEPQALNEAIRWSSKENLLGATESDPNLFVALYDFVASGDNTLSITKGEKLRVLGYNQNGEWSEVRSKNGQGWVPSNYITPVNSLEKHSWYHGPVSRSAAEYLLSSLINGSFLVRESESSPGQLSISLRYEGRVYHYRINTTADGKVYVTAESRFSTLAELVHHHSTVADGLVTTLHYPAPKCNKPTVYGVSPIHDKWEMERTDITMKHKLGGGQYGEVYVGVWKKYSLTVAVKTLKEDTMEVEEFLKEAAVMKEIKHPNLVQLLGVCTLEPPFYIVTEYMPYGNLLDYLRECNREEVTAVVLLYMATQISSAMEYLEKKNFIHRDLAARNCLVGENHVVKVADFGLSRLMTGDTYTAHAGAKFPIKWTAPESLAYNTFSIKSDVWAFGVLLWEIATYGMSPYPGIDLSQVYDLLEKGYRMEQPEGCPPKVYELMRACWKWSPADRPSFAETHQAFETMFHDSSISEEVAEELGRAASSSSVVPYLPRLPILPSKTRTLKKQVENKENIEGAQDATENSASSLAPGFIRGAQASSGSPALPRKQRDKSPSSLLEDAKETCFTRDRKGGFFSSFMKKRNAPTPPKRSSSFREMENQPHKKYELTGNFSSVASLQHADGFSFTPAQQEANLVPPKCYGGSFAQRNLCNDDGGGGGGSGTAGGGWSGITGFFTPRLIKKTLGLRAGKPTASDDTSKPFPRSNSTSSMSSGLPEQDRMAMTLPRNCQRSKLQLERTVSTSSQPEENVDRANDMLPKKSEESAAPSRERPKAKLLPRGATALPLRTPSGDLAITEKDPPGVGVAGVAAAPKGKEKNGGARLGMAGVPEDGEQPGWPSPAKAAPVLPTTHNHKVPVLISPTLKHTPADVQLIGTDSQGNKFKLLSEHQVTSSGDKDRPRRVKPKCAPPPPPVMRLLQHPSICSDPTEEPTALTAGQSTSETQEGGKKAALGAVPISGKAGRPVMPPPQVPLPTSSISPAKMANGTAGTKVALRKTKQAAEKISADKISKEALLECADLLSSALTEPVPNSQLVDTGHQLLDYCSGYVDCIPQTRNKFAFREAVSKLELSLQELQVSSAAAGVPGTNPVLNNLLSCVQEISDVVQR
row,Structure (SMILES),residual activity [%]
1,COc1ccc(CNc2nc(N(CCO)CCO)nc3c2ncn3C(C)C)cc1,76
2,O=C1NC(=O)c2c1c1c3ccccc3[nH]c1c1[nH]c3cc(Br)ccc3c21,87
3,O=C1Nc2cc(Br)ccc2/C1=C1/Nc2ccccc2/C1=N\O,2
4,Cc1cccc(-c2[nH]c(C(C)(C)C)nc2-c2ccc3c(c2)OCO3)n1,97
5,COc1cc2ncnc(Nc3ccc(NC(=O)c4ccccc4)cc3)c2cc1OC,93
6,Nc1nc(Nc2ccc(S(N)(=O)=O)cc2)nn1C(=S)Nc1c(F)cccc1F,-2
7,NC(=O)c1ccc2[nH]c(-c3ccc(Oc4ccc(Cl)cc4)cc3)nc2c1,95
8,c1ccc(-c2n[nH]c3c2oc2ccccc23)cc1,93
9,Oc1c2ccccc2c2c3c(cccc13)N=N2,72
10,Cc1nc2cc3nc(-c4cccs4)cnc3cc2n1C,83
11,Oc1ccc(-c2nc(-c3ccc(F)cc3)c(-c3ccncc3)[nH]2)cc1,41
12,Oc1ccc(Nc2nc(-c3ccc(Cl)cc3)cs2)cc1,72
13,CCN(CC)C(=O)c1ccc(Nc2nc(OCC3CCCCC3)c3nc[nH]c3n2)cc1,9
14,O=C(Nc1cccc(Nc2cc(Nc3cccc(C(F)(F)F)c3)ncn2)c1)C1CC1,90
15,C[C@@H](N)[C@H]1CC[C@H](C(=O)Nc2ccncc2)CC1,100
16,CCC(=O)Nc1ccc2ncnc(Nc3cccc(Br)c3)c2c1,72
17,CO[C@@H]1[C@H](N(C)C(=O)c2ccccc2)C[C@H]2O[C@]1(C)n1c3ccccc3c3c4c(c5c6ccccc6n2c5c31)C(=O)NC4,45

row,Structure (SMILES),residual activity [%]
1,COc1cc2ncnc(N3CCN(C(=O)Nc4ccc(Oc5ccccc5)cc4)CC3)c2cc1OC,118
2,Nc1cccc(-c2cc3c(Oc4cccc(O)c4)ncnc3[nH]2)c1,-2
3,COc1ccc(C(=O)Nc2sc3c(c2C(N)=O)CCCC3)cc1OC,101
4,Cc1cncc2cccc(S(=O)(=O)N3CCCN(C(=O)CN)C[C@H]3C)c12,92
5,O=C(Nc1cccc(Nc2nccc(Nc3cccc(C(F)(F)F)c3)n2)c1)C1CC1,44
6,COc1cc2ncc(-c3ccccc3)nc2cc1OC,84
7,O=C1NC(=O)/C(=C\c2ccc3nccnc3c2)S1,86
8,O=C1NC(=O)/C(=C/c2ccc3c(c2)OC(F)(F)O3)S1,98
9,Nc1ccc2ncnc(NCCc3ccc(Oc4ccccc4)cc3)c2c1,78
10,Cc1ccc(NC2=CC(=O)c3sc(C)nc3C2=O)cc1,91
11,Oc1n[nH]c2nnc(-c3c(-c4ccccc4)nn4ccccc34)cc12,64
12,COc1ccc(OC)c2c(=S)c3ccccc3[nH]c12,84
13,N#CCCc1ccc2c(c1)-c1[nH]c3ccc([N+](=O)[O-])cc3c1CC(=O)N2,17
14,Cc1cc(Nc2nc(-c3ccccc3)nc3ccccc23)n[nH]1,3
15,CC(=O)c1ccc(N2CCOCC2)cc1O,102
16,c1ccc(-c2n[nH]cc2-c2ccnc3ccccc23)nc1,18

# Target: T1, Aurora kinase A (Homo sapiens) (UniProt O14965)
# T1 sequence (whole entry): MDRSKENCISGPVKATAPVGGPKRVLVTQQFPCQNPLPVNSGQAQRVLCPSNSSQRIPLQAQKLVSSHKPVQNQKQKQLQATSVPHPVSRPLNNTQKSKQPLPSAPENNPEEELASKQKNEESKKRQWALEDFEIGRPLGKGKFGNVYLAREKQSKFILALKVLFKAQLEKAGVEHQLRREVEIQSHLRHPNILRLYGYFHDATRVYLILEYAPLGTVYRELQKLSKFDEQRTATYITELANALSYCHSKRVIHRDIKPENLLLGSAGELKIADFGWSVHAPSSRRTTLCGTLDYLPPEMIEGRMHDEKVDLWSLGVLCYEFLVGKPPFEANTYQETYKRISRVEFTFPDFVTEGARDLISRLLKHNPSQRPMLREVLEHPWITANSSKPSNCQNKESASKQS
# Conditions: at 1 µM
row,Structure (SMILES),residual activity [%]
1,COc1ccc(CNc2nc(N(CCO)CCO)nc3c2ncn3C(C)C)cc1,89
2,O=C1NC(=O)c2c1c1c3ccccc3[nH]c1c1[nH]c3cc(Br)ccc3c21,93
3,O=C1Nc2cc(Br)ccc2/C1=C1/Nc2ccccc2/C1=N\O,31
4,Cc1cccc(-c2[nH]c(C(C)(C)C)nc2-c2ccc3c(c2)OCO3)n1,93
5,COc1cc2ncnc(Nc3ccc(NC(=O)c4ccccc4)cc3)c2cc1OC,18
6,Nc1nc(Nc2ccc(S(N)(=O)=O)cc2)nn1C(=S)Nc1c(F)cccc1F,1
7,NC(=O)c1ccc2[nH]c(-c3ccc(Oc4ccc(Cl)cc4)cc3)nc2c1,88
8,c1ccc(-c2n[nH]c3c2oc2ccccc23)cc1,53
9,Oc1c2ccccc2c2c3c(cccc13)N=N2,19
10,Cc1nc2cc3nc(-c4cccs4)cnc3cc2n1C,88
11,N#CC(C#N)=C(N)/C(C#N)=C/c1ccc(O)cc1,83
12,Oc1ccc(-c2nc(-c3ccc(F)cc3)c(-c3ccncc3)[nH]2)cc1,105
13,Oc1ccc(Nc2nc(-c3ccc(Cl)cc3)cs2)cc1,115
14,CCN(CC)C(=O)c1ccc(Nc2nc(OCC3CCCCC3)c3nc[nH]c3n2)cc1,1
15,O=C(Nc1cccc(Nc2cc(Nc3cccc(C(F)(F)F)c3)ncn2)c1)C1CC1,95
16,C[C@@H](N)[C@H]1CC[C@H](C(=O)Nc2ccncc2)CC1,95
17,CCC(=O)Nc1ccc2ncnc(Nc3cccc(Br)c3)c2c1,73

row,Structure (SMILES),residual activity [%]
1,CO[C@@H]1[C@H](N(C)C(=O)c2ccccc2)C[C@H]2O[C@]1(C)n1c3ccccc3c3c4c(c5c6ccccc6n2c5c31)C(=O)NC4,-3
2,COc1cc2ncnc(N3CCN(C(=O)Nc4ccc(Oc5ccccc5)cc4)CC3)c2cc1OC,51
3,Nc1cccc(-c2cc3c(Oc4cccc(O)c4)ncnc3[nH]2)c1,28
4,COc1ccc(C(=O)Nc2sc3c(c2C(N)=O)CCCC3)cc1OC,93
5,Cc1cncc2cccc(S(=O)(=O)N3CCCN(C(=O)CN)C[C@H]3C)c12,64
6,COc1cc2ncc(-c3ccccc3)nc2cc1OC,83
7,O=C1NC(=O)/C(=C\c2ccc3nccnc3c2)S1,94
8,O=C1NC(=O)/C(=C/c2ccc3c(c2)OC(F)(F)O3)S1,90
9,Nc1ccc2ncnc(NCCc3ccc(Oc4ccccc4)cc3)c2c1,102
10,Cc1ccc(NC2=CC(=O)c3sc(C)nc3C2=O)cc1,116
11,Oc1n[nH]c2nnc(-c3c(-c4ccccc4)nn4ccccc34)cc12,104
12,COc1ccc(OC)c2c(=S)c3ccccc3[nH]c12,116
13,N#CCCc1ccc2c(c1)-c1[nH]c3ccc([N+](=O)[O-])cc3c1CC(=O)N2,61
14,Cc1cc(Nc2nc(-c3ccccc3)nc3ccccc23)n[nH]1,1
15,CC(=O)c1ccc(N2CCOCC2)cc1O,109
16,c1ccc(-c2n[nH]cc2-c2ccnc3ccccc23)nc1,99
